Experimental data as given in PubChem BioAssay (NCI).
About 83,000 compounds went through this panel and 20% of them were active in at least one assay; those are over-represented in the sample as a whole.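 Interpretation: 100, growth as untreated; towards 0, rising growth inhibition; 0, no net growth; 0 to -100, cell death. Compounds scoring below 10 were considered active.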 A number with no mark means an inactive call. Active and inactive are the calls of the source.

Columns and labels:
Assay in all cases: NCI-60 one-dose screen, 48 h (100 = growth as untreated, 0 = no growth, -100 = all killed)
Settings in all cases: 10 µM unless noted
NCI-H23 lung = test system: NCI-H23 lung
NCI-H226 lung = test system: NCI-H226 lung
HOP-62 NSCLC = test system: HOP-62 NSCLC
NCI-H460 lung = test system: NCI-H460 lung
NCI-H522 lung = test system: NCI-H522 lung
A549/ATCC NSCLC = test system: A549/ATCC NSCLC
786-0 renal = test system: 786-0 renal
COLO 205 colon = test system: COLO 205 colon
DU-145 prostate = test system: DU-145 prostate
K-562 leukemia = test system: K-562 leukemia
MALME-3M melanoma = test system: MALME-3M melanoma
MDA-MB-231 breast = test system: MDA-MB-231 breast
RXF 393 renal = test system: RXF 393 renal
SF-268 CNS = test system: SF-268 CNS
SF-295 CNS = test system: SF-295 CNS
SF-539 CNS = test system: SF-539 CNS
UACC-257 melanoma = test system: UACC-257 melanoma
M14 melanoma = test system: M14 melanoma
HOP-92 NSCLC = test system: HOP-92 NSCLC

Structure (SMILES) | growth (NCI-H23 lung) | growth (NCI-H226 lung) | growth (HOP-62 NSCLC) | growth (NCI-H460 lung) | growth (NCI-H522 lung) | growth (A549/ATCC NSCLC) | growth (786-0 renal) | growth (COLO 205 colon) | growth (DU-145 prostate) | growth (K-562 leukemia) | growth (MALME-3M melanoma) | growth (MDA-MB-231 breast) | growth (RXF 393 renal) | growth (SF-268 CNS) | growth (SF-295 CNS) | growth (SF-539 CNS) | growth (UACC-257 melanoma) | growth (M14 melanoma) | growth (HOP-92 NSCLC)
NC(N)=NC1CCCCC1 | 101% | 101% | 108% | 113% | 85.8% | 94.1% | 98.1% | 118% | 22.3% | 93.5% | 101% | 117% | 97.3% | -15.8% (active) | 120% | 105% | 90.6% | 103% | –
Cc1ccc(Nc2cc(Cl)c([N+](=O)[O-])cc2[N+](=O)[O-])cc1 | 63.8% | 25.9% | 62.8% | 52.7% | -41.7% (active) | 76.7% | 23.5% | -31.2% (active) | 46.7% | 13.3% | 70.4% | 18.3% | -41.2% (active) | 27.7% | 99.4% | 21.7% | 73.6% | 34.7% | –
O=C(NCCN1CCCCC1)n1cc(-c2ccncc2)c(-c2ccc(Cl)c(O)c2)n1 | 83.4% | 102% | 79% | 91.5% | 84.9% | 98.4% | 85.9% | 87% | 105% | 89.5% | -1.57% (active) | 74.5% | 68% | 89.8% | 120% | 91.3% | 58.9% | 27.5% | –
N=C(N)c1ccc(-c2ccc(-c3cccs3)s2)cc1F | -62.8% (active) | -65.6% (active) | -96.2% (active) | -57.4% (active) | – | – | -86% (active) | -87.1% (active) | -77.4% (active) | -6.25% (active) | -73.4% (active) | -74.1% (active) | -92.6% (active) | -77.1% (active) | -71.2% (active) | -93.9% (active) | – | -78.3% (active) | -62% (active)
CCN(CC)c1cc(C)c(Cc2c(OC)ccc3ccccc23)cc1C | 93.7% | 92.3% | 85% | 95.1% | 74.7% | 82.8% | 100% | 96.7% | 105% | 84.7% | 102% | 98.6% | 101% | 95.7% | 103% | 103% | 96.8% | 90.8% | –
CCOC(=O)c1ccc2c(c1)nc(-c1ccc(Cl)cc1)n2-c1cc(C(C)(C)C)[nH]n1 | 44.5% | 29.5% | 39.3% | – | 26.1% | 39.9% | 14.1% | – | 53.4% | – | 33.5% | 54.1% | 21.4% | 44.8% | 16.9% | 11.3% | 73.2% | 9.36% (active) | –
O=C1SCN(Cc2ccccc2)CN1Cc1ccccc1 | 91.2% | 96.2% | 102% | 107% | 26.3% | 99.1% | 114% | 116% | 95.4% | 46.3% | 101% | 86.9% | 108% | 96.2% | 110% | 104% | 70.9% | 99.1% | –
Nc1ncnc2c1N=C(c1ccc3c(c1)OCO3)CC(c1ccc(Cl)cc1)N2 (stereo unspecified) | 81.8% | 73.3% | 44.1% | 83.3% | 84.3% | 79.6% | 74.3% | 68.1% | 92% | 83.8% | 77.2% | 72.3% | 55.1% | 77.3% | 93.4% | 80.2% | 96.2% | 96% | –
O=C(O)CSc1ccc(NCc2oc(CO)cc(=O)c2O)cc1 | 99.9% | 94.8% | 105% | 110% | 89.3% | 103% | 96.6% | 106% | 110% | 89% | 99.6% | 97.2% | 110% | 107% | 106% | 92.2% | 105% | – | –
